Screening data deposited in PubChem BioAssay by Small Molecule Screening Facility, UW Madison.
RMI FANCM FP: disruptors of RMI1/RMI2 association with MM2 peptide – biochemical, fluorescence polarization, human, primary screen; RMI core complex (RMI1/RMI2) binding to FANCM MM2 peptide, human; RMI core complex with F-MM2 peptide; stronger effect = lower value; FP signal (polarization) at 33 µM; 70,000 compounds, 0.58% hits; AID 1159607, 2016; in the data active = FP signal below about 40
Each line names hits and unclear results; the compound was inactive in the other large screens; ! = repeats disagree. This excerpt belongs to a sample that is enriched for hits.

N#C/C(=C\c1cccnc1)C(=O)NC1CCS(=O)(=O)C1 (stereo not given)	none
CN(C)C(CNC(=O)COc1ccccc1F)c1cccc2ccccc12 (stereo not given)	none
COc1ccc(C)c2sc(NC(=O)CCCS(=O)(=O)c3ccccc3)nc12	none
CCn1nccc1C(=O)Nc1nnc(-c2ccc(C)cc2C)o1	none
COc1ccc(SCCCC(=O)Nc2ncc(S(=O)(=O)c3ccc([N+](=O)[O-])cc3)s2)cc1	none
COc1ccc(-c2c3c(nc4sc(C(=O)Nc5ccc(Cl)cc5)c(N)c24)CC(C)(C)CC3=O)cc1	none
Cc1cc(C(=O)N2CCN(C3c4ccccc4-c4ccccc43)CC2)c(C)o1	none
CN(C)S(=O)(=O)c1ccc(C(=O)N=c2sc3cc(S(C)(=O)=O)ccc3n2C)cc1	none
O=C(CC1CCCCN1S(=O)(=O)c1cccs1)Nc1nccs1 (stereo not given)	none
CC(=O)C1=CN(c2ccccc2)C=C(C(C)=O)C1c1ccccc1	RMI FANCM FP 19
CCN1C(=O)C(C)(C)COc2ccc(NC(=O)c3ccc(Cl)cc3)cc21	none
CC(C)c1n[nH]c(=O)c2c1cnn2-c1ccccc1	none
CCN1C(=O)C2CC(C)=C(C)CC2C1=O (stereo not given)	RMI FANCM FP 29
CC(C)c1ccc(NC(=S)NNC(=O)NC(=O)c2csc([N+](=O)[O-])c2)cc1	none
CC(Sc1nncn1C)C(=O)Nc1nnc(-c2ccc(Br)cc2)s1 (stereo not given)	none
C[C@]12CCC3c4ccc(O)cc4CCC3C1CCC2=O (stereo not given in full)	none
COc1cccc(C(=O)Nc2cc(-c3ccco3)nn2-c2nc(C)c(C)c(=O)[nH]2)c1OC	none
O=C(Oc1cc(O)cc2c1C[C@@H](OC(=O)c1cc(O)c(O)c(O)c1)[C@@H](c1ccc(O)c(O)c1)O2)c1cc(O)c(O)c(O)c1	none
Cc1ccc(-n2ncc3c(N(CCO)CCO)ncnc32)cc1Cl	none
COc1ccc(CCC(=O)N2CCN(Cc3nc(-c4ccco4)cs3)CC2)cc1	none
C[C@]12CC[C@@H](O)CC1CCC1C2CC[C@](C)(C(=O)O)C1/C=C1/Nc2ccccc2C1=O (stereo not given in full)	none
O=C(Cc1ccc([N+](=O)[O-])cc1)N/N=C\c1cn(-c2ccccc2)nc1-c1ccccc1	none
O=[N+]([O-])c1cnc(Sc2ccc(C(F)(F)F)cn2)s1	none
Cc1ncc(CO)c(/C=C2\Oc3cc(O)ccc3C2=O)c1O	none
Cc1nc(-n2nc(-c3ccco3)cc2NC(=O)c2ccc(Br)o2)[nH]c(=O)c1C	RMI FANCM FP 39
COc1ccc(-c2nc3sc(CCNC(=O)C(=O)Nc4ccccc4F)c(C)n3n2)cc1	none
Cc1cc(Nc2ccc(N(C)C)cc2)c2ccc(C(F)(F)F)cc2n1	RMI FANCM FP 19
CC(C)(C)c1csc(N/N=C\c2cccs2)n1	none
COc1ccc(NC(=O)CO)cc1	none
CS/C(NC(=O)c1ccccc1)=C1\CCCCC1=O	none
C/C=C\C(=O)NCc1ccc2[nH]c3c(c2c1)CCCC3	RMI FANCM FP 14
COc1ccc(C2C(C#N)=C(N)Oc3cc(C)n(CCO)c(=O)c32)c(OC)c1OC (stereo not given)	none
CC1=C(CCC(=O)O)c2cc3nc(cc4[nH]c(cc5[nH]c(cc1n2)c(C)c5C(C)O)c(C)c4C(C)O)C(C)=C3CCC(=O)O (stereo not given)	RMI FANCM FP 34
O=C(O)c1cc(O)c2c(c1)[C@@H]([C@@H]1c3cc(C(=O)O)cc(O)c3C(=O)c3c(O[C@H]4O[C@H](CO)[C@@H](O)[C@H](O)[C@H]4O)cccc31)c1cccc(O[C@H]3O[C@H](CO)[C@@H](O)[C@H](O)[C@H]3O)c1C2=O	RMI FANCM FP 34
CC(C)c1cc(NS(=O)(=O)c2ccccc2)c(O)c(C(C)C)c1	none
COc1cc(Br)cc(C=Nc2ccccc2O)c1O	none
CS(=O)(=O)c1ncc(Br)c(C(=O)O)n1	none
C=CCN1C(=O)C(C)(C)COc2cc(NC(=O)c3ccc(Br)cc3)ccc21	none
Cc1ccc(-c2nc3c(c(SCC(=O)Nc4cccc(C(=O)O)c4)n2)Cc2ccccc2O3)cc1	none
Cc1ccc(-n2nc3c(c2NC(=O)C(=O)NC(C)c2ccccc2)CSC3)c(C)c1 (stereo not given)	none
O=C(CCS(=O)(=O)c1ccc(Cl)cc1)Nc1nnc(-c2ccc(F)cc2)o1	RMI FANCM FP 34
CC(C)S(=O)(=O)Nc1ccc2c(c1)NC(=O)C(C)(C)CO2	none
COC(=O)c1sc2ccccc2c1NC(=S)NC(=O)c1ccc(Cl)cc1	none
COc1ccc(N2CCCS2(=O)=O)cc1NC(=O)C(=O)NCCC1=CCCCC1	none
CCn1c2ccccc2c2cc(NC(=O)c3ccc4nccnc4c3)ccc21	none
CCOC(=O)c1nn(-c2ccc(OC)cc2)c(=O)c2c(NC(=O)c3c(OCC)ccc4ccccc34)scc12	none
Oc1c(Br)cc(Br)cc1C=Nc1cccc(Cl)c1	RMI FANCM FP 20
COc1ccc(-c2nnc3ccc(OCCNS(C)(=O)=O)nn23)cc1OC	none
COc1ccc(OC)c(S(=O)(=O)NCc2nnnn2-c2cccc(F)c2)c1	none
S=c1[nH]cc2ccccn12	RMI FANCM FP 18
O=C1c2cccc3c(Br)ccc(c23)C(=O)N1CCO	RMI FANCM FP -1
Cc1oc(-c2cccc(C(F)(F)F)c2)cc1C(=O)Nc1ccc(S(N)(=O)=O)cc1	none
Cc1ccc(=O)n(S(=O)(=O)c2ccc(F)cc2F)n1	none
CCOc1ccc(-c2cc(=O)n(CC(=O)NCc3cccnc3)cn2)cc1	none
O=C(OC[C@H]1O[C@H](OC(=O)c2cc(O)c(O)c(OC(=O)c3cc(O)c(O)c(O)c3)c2)[C@H](OC(=O)c2cc(O)c(O)c(OC(=O)c3cc(O)c(O)c(O)c3)c2)[C@@H](OC(=O)c2cc(O)c(O)c(OC(=O)c3cc(O)c(O)c(O)c3)c2)[C@@H]1OC(=O)c1cc(O)c(O)c(OC(=O)c2cc(O)c(O)c(O)c2)c1)c1cc(O)c(O)c(OC(=O)c2cc(O)c(O)c(O)c2)c1	RMI FANCM FP 29
COc1ccc(Nc2c(Cl)cc(OC)cc2Cl)cc1	none
CN(/C=C1\Oc2cc(O)ccc2C1=O)Cc1ccccc1	RMI FANCM FP 14
CCOC(=O)c1cc(-c2ccccc2)sc1NC(=O)c1cccs1	none
CCOc1cn2c(cc1=O)C(=O)N(CCNC(=O)c1cc(OC)c(OC)c(OC)c1)CC2	none
COc1cc(O)c2c(c1)C(=O)c1cc(C)cc(O)c1C2=O	none
CC1(C)C=C[C@H](O)[C@@]2(C)C1C[C@@H](O)[C@]1(C)C2CC[C@@]2(C)[C@H](c3ccoc3)OC(=O)[C@H]3O[C@]321 (stereo not given in full)	none
Cc1cccc(S(=O)(=O)NCC2CCN(C3CCCC3)CC2)c1	none
COc1ccc(NC2=CC(=O)C=CC2=O)cc1	RMI FANCM FP 30
O=C(CCS(=O)(=O)c1ccc(Cl)cc1)Nc1nnc(-c2ccncc2)o1	none
O=C1CC(c2ccccc2)CC(=O)N1c1ccccc1	none
O=C1Cc2ccccc2C1=C1Cc2ccccc2C1	none
CCOC(=O)c1cnc2cc(C(F)(F)F)ccc2c1Nc1ccc(S(=O)(=O)N(C)C)cc1	none
CCOC(=O)Cn1c(-c2cccnc2)nc(-c2ccccc2)c1-c1ccccc1	none
Cn1c(-c2ccccc2)c[nH]c1=S	none
